# PubChem BioAssay
# Values joined by “and” are separate entries in the source; they are usually repeats but may differ in a detail not shown here. Equal values may be shown once. Active and inactive are the calls of the source.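 The calls were made as follows, unless noted: active = z-score of at least 1.8 in each of two replicates, scored against plate mean and spread of sample wells; inactive = the rest.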 Starred links: 1 amine or outer side, 2 acyl side, 3 side chain; linkers in the order of their positions; H or OH if unused. Positions of bridges follow the written chain, without caps; N, C: chain ends. Non-standard residues stand in square brackets, D forms with d. Residues, ends and D or L forms follow the SMILES beside them. Chains are numbered I, II in the order given. Actinocin(9to1) = Cc1c2oc3c(C)ccc(C(=O)[*:1])c3nc-2c(C(=O)[*:2])c(N)c1=O; NMeV = CN[C@H](C(=O)O)C(C)C; Sar = CNCC(=O)O
# Key:
# [1] = sensitizers of A549 cells to miR-34 induction, primary screen, imaging, A549 dox-inducible miR-34, nuclei and caspase counts (AID 1347080;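 active = compounds whose cell count with miR-34 switched on is under 0.7 times the count with it off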); settings: A549 miR-34 inducible, Hoechst nuclei count, 48 h
# [2] = molecular target: NAD(+) hydrolase SARM1 (Homo sapiens) (UniProt Q6SZW1); test: SARM1 TIR NADase inhibitors, cell lysate, NAD-Glo luminescence (AID 1508614;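 active = compound whose remaining NAD level is above about 45 nM, limit read from the data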;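 also: higher remaining NAD means stronger inhibition of SARM1 NADase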); settings: SAM-TIR HEK293T lysate NADase, at 1 µM, stronger effect = higher value
# [3] = molecular target: Mitogen-activated protein kinase 7 (Homo sapiens) (UniProt Q13164); test: ERK5 transactivation activators in reporter cells, primary screen, cell-based, HTS (AID 1508626;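 active = luciferase signal above three times the same-plate solvent-only control wells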;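 also: luciferase driven by Gal4-ERK5 fusion binding five Gal4 sites before minimal TATA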); settings: HeLa Gal4-ERK5 transactivation, 18 h, at 5 µM, stronger effect = higher value
# [4] = viability rescue of complex I mutant cybrids, primary screen, cell-based, galactose medium, ATP luminescence (AID 1645843); settings: complex I mutant cybrid cells, 72 h, stronger effect = higher value;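 also: positive z means more ATP and so rescue of galactose-driven cybrid death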
# [5] = inhibitors of Cryptococcus chitosan production, flow cytometry, Cibacron Brilliant Red staining (AID 1347148; call rule not given here;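 also: compound exposure lasted three days at 37 degrees C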); settings: Cryptococcus neoformans chitosan, stronger effect = lower value; at 10 µM unless noted
# [6] = survival rescue of mitochondrial mutant cells in low glucose, primary screen, MELAS cybrids, Rieske KO mouse fibroblasts, CellTiter-Glo (AID 1508586;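 active = mean z-score across replicates of 1.96 or higher in either the MELAS or the Rieske mutant cell line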;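 also: z relative to plate mean and SD of compound and empty wells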)
# [7] = phospholipid biosynthesis inhibitors in animal cells, primary screen, cell-based, LOPAC library, screen 4 (AID 1347384; call rule not given here); settings: phospholipid biosynthesis inhibition screen, at 10 µM
# [8] = stronger effect = lower value, cell number ratio, induced over uninduced
# [9] = measured here: relative caspase fold change +Dox/-Dox
# [10] = measured here: total cells with miR-34 induction, stronger effect = lower value
# [11] = measured here: total cells without miR-34 induction
# [12] = MELAS cybrid survival, CellTiter-Glo 48 h, stronger effect = higher value
# [13] = Rieske KO mouse fibroblast survival, CellTiter-Glo 72 h
# Sequence of NAD(+) hydrolase SARM1 (Homo sapiens) (Q6SZW1 whole entry, looked up, the tested form may be a part): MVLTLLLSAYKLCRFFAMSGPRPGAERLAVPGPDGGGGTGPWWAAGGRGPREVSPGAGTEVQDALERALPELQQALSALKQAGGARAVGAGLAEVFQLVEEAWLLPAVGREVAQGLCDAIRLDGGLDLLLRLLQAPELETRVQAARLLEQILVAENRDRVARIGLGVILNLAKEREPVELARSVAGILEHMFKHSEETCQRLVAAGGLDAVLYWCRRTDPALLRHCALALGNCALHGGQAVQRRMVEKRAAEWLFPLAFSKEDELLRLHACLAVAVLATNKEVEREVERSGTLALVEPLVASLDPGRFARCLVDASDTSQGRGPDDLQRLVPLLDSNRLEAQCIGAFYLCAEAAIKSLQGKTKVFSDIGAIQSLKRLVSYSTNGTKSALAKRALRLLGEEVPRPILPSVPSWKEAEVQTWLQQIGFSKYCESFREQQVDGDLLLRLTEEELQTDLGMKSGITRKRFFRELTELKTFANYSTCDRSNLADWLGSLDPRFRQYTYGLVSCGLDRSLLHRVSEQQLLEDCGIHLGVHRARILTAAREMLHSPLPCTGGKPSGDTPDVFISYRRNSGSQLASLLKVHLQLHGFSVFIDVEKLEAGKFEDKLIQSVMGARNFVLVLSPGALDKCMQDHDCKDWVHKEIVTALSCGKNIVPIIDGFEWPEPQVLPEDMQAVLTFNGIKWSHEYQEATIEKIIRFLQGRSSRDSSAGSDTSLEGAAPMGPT
# Sequence of Mitogen-activated protein kinase 7 (Homo sapiens) (Q13164 whole entry, looked up, the tested form may be a part): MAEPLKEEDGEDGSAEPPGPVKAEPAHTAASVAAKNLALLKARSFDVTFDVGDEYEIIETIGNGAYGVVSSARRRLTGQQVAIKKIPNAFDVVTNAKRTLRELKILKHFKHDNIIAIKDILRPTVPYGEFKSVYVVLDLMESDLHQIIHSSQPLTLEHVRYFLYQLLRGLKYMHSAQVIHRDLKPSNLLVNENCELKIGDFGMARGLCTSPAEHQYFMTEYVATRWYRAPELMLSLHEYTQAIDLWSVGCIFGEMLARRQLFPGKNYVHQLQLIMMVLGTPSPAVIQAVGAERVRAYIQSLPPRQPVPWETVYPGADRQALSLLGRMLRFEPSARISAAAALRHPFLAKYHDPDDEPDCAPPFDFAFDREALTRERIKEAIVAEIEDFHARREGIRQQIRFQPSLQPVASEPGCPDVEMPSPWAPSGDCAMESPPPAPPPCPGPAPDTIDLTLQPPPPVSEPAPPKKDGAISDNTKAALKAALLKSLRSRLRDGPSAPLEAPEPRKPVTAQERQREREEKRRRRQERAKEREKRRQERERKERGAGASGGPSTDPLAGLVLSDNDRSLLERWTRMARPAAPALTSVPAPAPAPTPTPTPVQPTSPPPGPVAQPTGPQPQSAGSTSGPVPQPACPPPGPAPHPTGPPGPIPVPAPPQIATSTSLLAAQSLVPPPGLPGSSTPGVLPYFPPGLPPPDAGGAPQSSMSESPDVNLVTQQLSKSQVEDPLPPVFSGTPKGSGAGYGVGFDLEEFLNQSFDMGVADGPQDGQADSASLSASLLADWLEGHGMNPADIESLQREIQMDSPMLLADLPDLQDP
SMILES,"fold change [1, 8]","fold change [1, 9]","cell count [1, 10]","cell count [1, 11]",remaining NAD [2],luciferase signal [3],z-score [4],fold fluorescence [5],"z-score [6, 12]","z-score [6, 13]",outcome [7]
C=Cc1c(C)c2cc3[nH]c(cc4nc(cc5nc(cc1[nH]2)C(C)=C5CCC(=O)O)C(CCC(=O)O)=C4C)c(C)c3C=C,1.04 (inactive),1.36,9230,8840,10 nM (inactive),56 AU (inactive),-0.23 (inactive),,,,
OCc1cccnc1,0.908 (inactive),1.47,8900,9800,10 nM (inactive),,0.275 (inactive),,,,
C=CCc1ccc(O)c(OC)c1,0.949 (inactive),0.583,11000,11600,10 nM (inactive),12 AU (inactive),,,,,
CO[C@@]1(NC(=O)C(C(=O)O)c2ccc(O)cc2)C(=O)N2C(C(=O)O)=C(CSc3nnnn3C)CO[C@@H]21 (stereo not given in full),0.852 (inactive),0.729,11300,13300,10 nM (inactive),32 AU (inactive),,,,,
CC(Cc1ccccc1)(NC(=O)CN)c1ccccc1 (stereo not given),0.999 (inactive) and 0.923 (inactive),2.09 and 0.645,9240 and 8260,9260 and 8950,,,0.32 (inactive) and -0.22 (inactive),,,,
NCC1CCC(C(=O)Oc2ccc(CCC(=O)O)cc2)CC1 (stereo not given),0.97 (inactive),1.97,9870,10200,,,0.62 (inactive),,,,
CCN(CC)C(=O)c1cccc(C)c1,0.989 (inactive),1.76,11700,11800,10 nM (inactive),68 AU (inactive),,,,,
COc1ccc(-c2cc(C(F)F)nn2-c2ccc(S(N)(=O)=O)cc2)cc1F,0.791 (inactive),2.48,10300,13000,10 nM (inactive),44 AU (inactive),,,,,
NC(=O)NC(=O)Cc1ccccc1,0.88 (inactive),0.863,11800,13400,10 nM (inactive),160 AU (inactive),,,,,
COc1cc(C)c(Cc2cnc(N)nc2N)cc1OC,0.944 (inactive),1.06,9440,10000,,,0.02 (inactive),,,,
Oc1cccc(O)c1,0.918 (inactive),2.54,12000,13100,10 nM (inactive),20 AU (inactive),,,,,
O=C1CC2(CCCC2)CC(=O)N1CCNCC1COc2ccccc2O1 (stereo not given),0.839 (inactive) and 0.901 (inactive),1.72 and 0.868,8960 and 8470,10700 and 9400,,,0.655 (inactive) and -0.78 (inactive),,,,
"Cc1c2oc3c(C)ccc(C(=O)N[C@@H]4C(=O)N[C@H](C(C)C)C(=O)N5CCC[C@H]5C(=O)N(C)CC(=O)N(C)[C@@H](C(C)C)C(=O)O[C@@H]4C)c3nc-2c(C(=O)N[C@@H]2C(=O)N[C@H](C(C)C)C(=O)N3CCC[C@H]3C(=O)N(C)CC(=O)N(C)[C@@H](C(C)C)C(=O)O[C@@H]2C)c(N)c1=O (I: T[dV]P[Sar][NMeV] / II: T[dV]P[Sar][NMeV]; ester I:1-I:C, II:1-II:C; linker I:N-II:N via Actinocin(9to1))",,,,,10 nM (inactive),16 AU (inactive),,23.3 [at 107.6 µM] (inactive),,,
NC(=O)c1ccccc1O,0.92 (inactive),3.12,11700,12800,10 nM (inactive),56 AU (inactive),,,,,
c1ccc(CN(CC2=NCCN2)c2ccccc2)cc1,,,,,10 nM (inactive),112 AU (inactive),-0.39 (inactive) and 0.065 (inactive),,0.519 (inactive) and -0.255 (inactive) and -0.229 (inactive),-0.208 and -0.144 and -0.113,
CSc1ccc2c(c1)C(N1CCN(C)CC1)Cc1ccccc1S2 (stereo not given),,,,,10 nM (inactive),,-1.29 (inactive) and -1.22 (inactive) and -2.1 (inactive),,-0.294 (inactive) and -0.887 (inactive),0.279 and -1.2,inactive
O=C(CCNNC(=O)c1ccncc1)NCc1ccccc1,,,,,10 nM (inactive),76 AU (inactive),0.035 (inactive) and 0.205 (inactive) and 0.305 (inactive),,-0.952 (inactive) and 0.716 (inactive),-0.171 and 0.697,inactive
CCCCC1C(=O)N(c2ccccc2)N(c2ccccc2)C1=O,,,,,10 nM (inactive),156 AU (active),0.865 (inactive) and 0.7 (inactive),,0.0284 (inactive) and -1.01 (inactive) and 0.0538 (inactive),0.0743 and -0.296 and -0.0136,inactive
